Measured values from PubChem BioAssay (NCI).
About 83,000 compounds went through this panel and 20% of them were active in at least one assay; those are over-represented in the sample as a whole.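 Step 1: grow cells in 96-well plates. Step 2: add test compound at a single concentration. Step 3: incubate 48 h. Step 4: record percent growth.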 Values without a mark were called inactive. Calls of active or inactive are those of the source. Rule for the calls: active = growth percent below 10; inactive = the rest.

Experiments:
Assay in all cases: NCI-60 one-dose screen, 48 h (100 = growth as untreated, 0 = no growth, -100 = all killed)
Conditions in all cases: 10 µM unless noted
[1] = system: NCI-H23 lung
[2] = system: NCI-H226 lung
[3] = system: NCI-H322M lung
[4] = system: HOP-62 NSCLC
[5] = system: NCI-H460 lung
[6] = system: HOP-92 NSCLC
[7] = system: NCI-H522 lung
[8] = system: A549/ATCC NSCLC
[9] = system: 786-0 renal
[10] = system: COLO 205 colon
[11] = system: DU-145 prostate
[12] = system: K-562 leukemia
[13] = system: MALME-3M melanoma
[14] = system: MDA-MB-231 breast
[15] = system: RXF 393 renal
[16] = system: SF-268 CNS
[17] = system: SF-295 CNS
[18] = system: SF-539 CNS
[19] = system: UACC-257 melanoma
[20] = system: M14 melanoma

Structure (SMILES)	growth [1]	growth [2]	growth [3]	growth [4]	growth [5]	growth [6]	growth [7]	growth [8]	growth [9]	growth [10]	growth [11]	growth [12]	growth [13]	growth [14]	growth [15]	growth [16]	growth [17]	growth [18]	growth [19]	growth [20]
Cc1cccc(Cl)c1NC(=O)c1cnc(Nc2cc(N3CCOCC3)cc(S(C)(=O)=O)c2)s1	81.5%	66%	-6.54% (active)	11.8%	71.4%	-55.1% (active)	7.33% (active)	-0.245% (active)	11.6%	-6.99% (active)	-41.1% (active)	6.1% (active)	42.2%	9.71% (active)	-34.8% (active)	25.4%	53.8%	2.23% (active)	43.2%	42.4%
O=C(COc1cccc(/C=C2\Cc3ccc(Cl)cc3C2=O)c1)Nc1nccs1	78.5%	86.1%	96.9%	96.5%	89.2%	77.2%	2.66% (active)	88.7%	98.5%	113%	108%	89.5%	116%	71.7%	107%	108%	119%	79.9%	110%	107%
COc1cc(Nc2ncc3c(n2)-c2ccc(Cl)cc2C(c2c(F)cccc2OC)=NC3)ccc1C(=O)O	77.6%	63.2%	90.4%	50.2%	30.7%	115%	53.5%	54.2%	89.1%	8.87% (active)	78.4%	44.9%	72.4%	69.6%	95%	73%	64.6%	56.6%	80.8%	62.8%
Brc1ccc([I+]c2ccc(Br)cc2)cc1	-9.33% (active)	45.9%	48.1%	-83% (active)	18.6%	-6.41% (active)	-35.7% (active)	40.5%	27.7%	-28.7% (active)	52.6%	9.03% (active)	35.7%	15.1%	40.6%	-56.7% (active)	27.5%	27.3%	27%	10.3%
CN1CCN(c2nc(C3=C(c4c[nH]c5ccccc45)C(=O)NC3=O)c3ccccc3n2)CC1	70.1%	73.8%	29.2%	44.3%	87.5%	80.7%	68%	51.7%	92.8%	-2.65% (active)	90.5%	66.5%	-12.8% (active)	70.6%	120%	95.1%	98.7%	92.2%	-20% (active)	12.2%
COC1CCC(N2C(=O)CNc3ncc(-c4ccc(C(C)(C)O)nc4)nc32)CC1 (stereo not given)	15.8%	8.08% (active)	-5.65% (active)	5.54% (active)	12.4%	-12% (active)	-10.3% (active)	2.75% (active)	6.56% (active)	-7.31% (active)	4.44% (active)	4.22% (active)	-17.6% (active)	14.2%	-28.5% (active)	18.5%	-15.4% (active)	-21.9% (active)	-15.8% (active)	2.03% (active)
CO[C@@H](C)Cn1c(=O)n(C)c2cnc3ccc(-c4cncc(C(C)(C)O)c4)cc3c21	-2.1% (active)	-12.7% (active)	-15.2% (active)	-14.5% (active)	5.83% (active)	-24% (active)	3.46% (active)	-11.7% (active)	-11.1% (active)	-24.6% (active)	13%	14.8%	-36% (active)	6.56% (active)	-47.2% (active)	7.58% (active)	-39.6% (active)	-39.5% (active)	-16.6% (active)	3.8% (active)
C=C1CC[C@@H]2[C@](C)(COC(C)=O)[C@H](OC(C)=O)CC[C@@]2(C)[C@@H]1C/C=C1/C(=O)OC[C@H]1OC(C)=O	80.9%	23.6%	101%	75.7%	98%	71.9%	-41.6% (active)	85.8%	-10.9% (active)	22%	50.9%	11.1%	77.7%	95.8%	-7.35% (active)	87.1%	95%	8.54% (active)	66.5%	35.4%
